Results from PubChem BioAssay (Tox21).
“And” between values parts separate entries of the source, which are not always exact repeats. Identical values can stand only once. Records with an inconclusive call do not appear. A call without a number means that no potency is given here. A structure can be active in one record and inactive in another. The source made the active and inactive calls. Calls follow the shape of the full dose curve.
Potency is read from the fitted curve at half-maximal effect.

Assay: qHTS assay to identify small molecule antagonists of the sonic hedgehog signaling (Shh) pathway (AID 1259369); also: nearly all actives have a fitted effect of over 45% in size
Settings: NIH/3T3 Gli1-Luc reporter, Shh antagonist, luminescence 24 h; series mostly up to 92.4 µM; activity change, negative = inhibition: at the top concentration
Text: U.S. Tox21 Program National Center for Advancing Translational Sciences [NCATS] NIH Chemical Genomics Center [NCGC] U.S. Environmental Protection Agency [EPA] National Institutes of Environmental Health Sciences [NIEHS] National Toxicology Program [NTP] U.S. Food and Drug Administration [FDA] Tox21 Assay Overview: The sonic hedgehog (Shh) pathway is essential for normal embryonic development. Dysregulation of the Shh pathway can cause severe developmental defects in organs. Therefore chemicals that interfere with the pathway are potential developmental toxicants. A cell line designated 3T3Gli1-Luc (DMB/OARSA/CFSAN/FDA, Laurel, MD), a NIH/3T3 derived clone containing stably integrated Gli1-Luc reporter is used to detect chemical interference of the Shh pathway, by changes in the expression of the firefly Luc gene under the control of the Gli1 transcriptional response element. This cell line was used to screen Tox21 libraries for identifying and prioritizing the potential developmental toxicants that interfere Shh pathway. Conditioned medium-stimulated mode was used to screen for chemicals inhibiting Shh signaling.
Tox21 Assay Protocol Summary: 3T3 Gli1-Luc cells were dispensed at 2,000 per well in 5uL of culture medium into white solid bottom 1536-well plates (Greiner Bio-One, Monroe, NC) using a Multidrop Combi (Thermo Scientific, Waltham, MA) dispenser. The assay plates were incubated at 37 C and 5% CO2 for 4hr, and then 23nL of compounds dissolved in DMSO and positive control were transferred using a Pintool station (Wako, San Diego, CA). The compound transfer was followed by the addition of 1ul conditioned medium or assay buffer using two separate tips of Flying Reagent Dispenser (FRD, Aurora Discovery, San Diego, CA). The assay plates were incubated at 37C and 5% CO2 for 24hr. For luciferase read, 4uL of Amplite Luciferase reporter gene assay reagent (AAT Bioquest, Inc. Sunnyvale, CA) was added to each well of the assay plates using FRD and incubated at room temperature for 30min. The luminescence signal was measured using a ViewLux plate reader (Perkin Elmer, Shelton, CT).
With CO[Si](CCCNCCN)(OC)OC the Potency was 8.76 µM (active) and inactive.
For O=C1OC(=O)c2c(Cl)c(Cl)c(Cl)c(Cl)c21, the Potency was “inactive”.
With NC1CCCCC1N (stereo not given) the Potency was “inactive”.
With CCCCCNCCCCC the Potency was “inactive”.
In the case of O=C1O[C@H]([C@H](O)CO)C(O)=C1O, the Potency was “inactive”.
For C=CC(=O)NCOCCCC, the Potency was “inactive”.
With CC1=CC(=O)CC(C)(C)C1 the “activity change, negative = inhibition” value was 0.363% (inactive).
In the case of COC(=O)CCCCC(=O)OC, the Potency was “inactive”.
For CCCCCCCCCCCCCC(=O)O, the “activity change, negative = inhibition” value was -23% (inactive).
With CC/C=C(\C(=O)N[C@@H]1C(=O)N2C(C(=O)OCOC(=O)C(C)(C)C)=C(COC(N)=O)CS[C@H]12)c1csc(N)n1 the Potency was “inactive”.
With CCCCC(=O)O the Potency was “inactive”.
For Cc1cc(C)cc(O)c1, the Potency was 1.09 µM (active).
For OC[C@H]1O[C@@H](Oc2ccc(O)cc2)[C@H](O)[C@@H](O)[C@@H]1O, the Potency was “inactive”.
With COC(=O)/C=C\C(=O)OC the Potency was “inactive”.
In the case of O=[N+]([O-])c1ccccc1C(F)(F)F, the Potency was “inactive”.
For Cc1nnc(NS(=O)(=O)c2ccc(N)cc2)s1, the Potency was “inactive”.
With OC1CCCCC1 the Potency was “inactive”.
With Brc1ccc(Oc2ccc(Br)cc2)cc1 the Potency was “inactive”.
With O=c1n(CCCN2CCN(c3cccc(Cl)c3)CC2)nc2ccccn12 the “activity change, negative = inhibition” value was 13.9% [at 42.5 µM] (inactive).
In the case of Cc1ncc(CO)c(CO)c1O, the Potency was “inactive”.
For Cc1ccc(C(C)C)cc1, the “activity change, negative = inhibition” value was 0% (inactive).
With O=C(O)C1=NN(c2ccc(S(=O)(=O)O)cc2)C(=O)C1 the Potency was “inactive”.
With OCCOCCOCCOCCOCCO the “activity change, negative = inhibition” value was 2.59% (inactive).
For O=C1C(N(CO)C(=O)NCO)N(CO)C(=O)N1CO (stereo not given), the Potency was “inactive”.
For O=C(NCC1CCCCN1)c1cc(OCC(F)(F)F)ccc1OCC(F)(F)F (stereo not given), the Potency was 19 µM (active) and inactive.
In the case of CC(CN1c2ccccc2Sc2ccccc21)N(C)C (stereo not given), the Potency was 12.3 µM (active) and 27.3 µM (active) and 13.3 µM (active).
With NCCNCCNCCN the Potency was “inactive”.
For N[C@@H](Cc1cc(I)c(Oc2ccc(O)c(I)c2)c(I)c1)C(=O)O, the “activity change, negative = inhibition” value was 5.8% (inactive).
With C[n+]1ccn(CCO)c1 the Potency was “inactive”.
In the case of OCC(CO)(CO)CO, the Potency was “inactive”.
In the case of Cc1cc(C)c(O)c(C)c1, the Potency was “inactive”.
For CC/C(C)=N/O, the Potency was “inactive”.
For O=[N+]([O-])c1cc(C(F)(F)F)ccc1Cl, the Potency was “inactive”.
With Clc1cccc(Cl)c1NC1=NCCN1 the Potency was “inactive”.
In the case of OCC(O)CS (stereo not given), the Potency was “inactive”.
For Cc1cc(CC(=O)O)n(C)c1C(=O)c1ccc(Cl)cc1, the Potency was “inactive”.
In the case of CCOC(=O)CC(=O)OCC, the “activity change, negative = inhibition” value was 2.98% (inactive).
In the case of CC(=O)OCCC(C)C, the Potency was “inactive”.
With CS(=O)(=O)c1ccc(Cl)cc1 the Potency was “inactive”.
For CC1(C)C(=O)N(Cl)C(=O)N1Cl, the Potency was “inactive”.
